Laboratory results as given in the supplement of paper PMC3724861.
This is one part of a sample in which hits are shown more often than they occur. How many sequences the whole screen found active is unknown.

Test system: T1, Caupolican (Caup) homeodomain DNA-binding domain
T1 sequence: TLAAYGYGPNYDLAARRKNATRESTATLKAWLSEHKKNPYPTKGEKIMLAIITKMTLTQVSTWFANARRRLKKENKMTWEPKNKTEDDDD
Assay: PBM E-score (8-mer, recovered from the published 9-mer minima) (E-score (dimensionless, -0.5 to 0.5)); Drosophila protein; higher = stronger relative binding preference, active = 0.31 or more
Outline: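 Caup's homeodomain DNA-binding domain (residues 214-303) was made by in vitro transcription and translation and applied at 100 nM to custom-designed protein binding microarrays. Each value is an enrichment score that gives relative binding preference for a short DNA word, with higher meaning stronger. The 8-mer values were recovered from published 9-mer scores, each of which was the minimum of its two constituent 8-mer scores. A cutoff of 0.31 marks candidate sites.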

Sequence | PBM E-score
ATCATGCC | 0.0227 (inactive)
CGATATTA | 0.219 (inactive)
AAAACGTG | 0.0311 (inactive)
CTACACAA | 0.288 (inactive)
CACTTGTC | 0.271 (inactive)
CTCAGCGA | -0.115 (inactive)
CACCAGGC | -0.132 (inactive)
CATATACA | 0.298 (inactive)
CCTCCGCA | -0.12 (inactive)
AATGACAC | 0.277 (inactive)
CTGCATGA | -0.0538 (inactive)
GTCTACAA | 0.185 (inactive)
ATCATGTG | 0.226 (inactive)
TTTGAAAA | 0.105 (inactive)
TCCTGTAA | 0.2 (inactive)
CGCGCTAG | -0.142 (inactive)
AGTATACT | 0.163 (inactive)
CTATTGTC | 0.0455 (inactive)
AACCGGGA | -0.0571 (inactive)
GTTGTCCA | ≥ 0.336 (active)
ATACACGG | 0.299 (inactive)
CACAACAA | 0.29 (inactive)
CTAAATAA | 0.181 (inactive)
CGTGTACA | ≥ 0.441 (active)

Sequence | PBM E-score
ACTATGTC | 0.302 (inactive)
CATTCCAC | -0.0122 (inactive)
CAACATGG | 0.295 (inactive)
AACACACT | 0.256 (inactive)
CATATGTC | 0.277 (inactive)
ACAGGAGT | 0.0982 (inactive)
AATATTTC | 0.0671 (inactive)
GCCACCAA | -0.183 (inactive)
CTTAGACA | 0.0709 (inactive)
CTCGCGTA | -0.0439 (inactive)
ACACCACA | 0.262 (inactive)
AGATACAT | 0.368 (active)
CACATCTA | 0.208 (inactive)
CTTGGTCA | -0.0643 (inactive)
GTTATTTA | 0.201 (inactive)
CTACATAC | 0.286 (inactive)
AAGGTCAA | 0.00315 (inactive)
ACCTTGTC | 0.306 (inactive)
ATTAAACA | 0.271 (inactive)
GAGATGGA | -0.0584 (inactive)
GTATCACA | 0.198 (inactive)
AGATTTGA | 0.0967 (inactive)
ACAACCAG | 0.249 (inactive)
ACAAGTCT | 0.296 (inactive)

Sequence | PBM E-score
ATCTGTAA | 0.15 (inactive)
CGACTATC | -0.0393 (inactive)
ATTGTTGA | 0.279 (inactive)
AATAACAC | 0.284 (inactive)
ATACATAT | 0.344 (active)
AATGTTGA | 0.17 (inactive)
AGCCATTC | -0.0817 (inactive)
GCCTATCA | -0.108 (inactive)
TGCAAAAA | 0.0586 (inactive)
ACAAACAT | 0.368 (active)
AATGTTGG | 0.115 (inactive)
ATTGTAAC | 0.308 (inactive)
CTGTAATA | 0.193 (inactive)
CCCACGAG | -0.148 (inactive)
AGTGAAAC | 0.108 (inactive)
GACGCACA | -0.0232 (inactive)
CGTAATGA | 0.094 (inactive)
CCGCTACC | -0.0854 (inactive)
GTAGACAA | 0.313 (active)
CATGTCGC | 0.363 (active)
CCTGTTAA | 0.188 (inactive)
GACTTGGA | -0.0172 (inactive)
ATATACAA | ≥ 0.355 (active)
GCATCTAC | 0.0527 (inactive)

Sequence | PBM E-score
ACCCATCC | -0.0713 (inactive)
ATATGTTG | 0.324 (active)
CACACATG | 0.192 (inactive)
GAGCATGA | 0.0786 (inactive)
ACATCATA | 0.318 (active)
GCGTAATA | 0.076 (inactive)
GGAGTGGA | -0.133 (inactive)
ACACGATC | 0.254 (inactive)
AAGATGGT | 0.109 (inactive)
CCTGTCAA | 0.172 (inactive)
ATCCTGAG | -0.0222 (inactive)
CTATCTGA | 0.0431 (inactive)
CAGCACGG | -0.0332 (inactive)
ACCACGTG | 0.0775 (inactive)
GGTGTAAC | 0.205 (inactive)
ATAACAGC | 0.148 (inactive)
GAGGTACC | -0.137 (inactive)
CGCATGTC | 0.348 (active)
CGGTGTTA | 0.179 (inactive)
CCCTGTAC | 0.158 (inactive)
GAAGAGGA | -0.161 (inactive)
GCGGTACA | 0.173 (inactive)
AGGAAGGA | -0.0149 (inactive)
ACATGAAC | 0.372 (active)

Sequence | PBM E-score
AACATGTT | 0.45 (active)
GTGACACA | 0.245 (inactive)
GAACATGA | 0.421 (active)
ATGTCGTC | 0.28 (inactive)
ACCCCGAA | -0.106 (inactive)
GGTATTGA | 0.058 (inactive)
ATTAACAA | 0.342 (active)
AGTAAACA | 0.235 (inactive)
ACAAGTAA | 0.331 (active)
CAAGCTGA | 0.031 (inactive)
AGCTATAG | -0.0145 (inactive)
GCTGTATA | 0.194 (inactive)
TCAAGCAA | 0.0149 (inactive)
CGATGTAG | 0.179 (inactive)
AAGATGTA | 0.298 (inactive)
CCCATAAC | 0.0433 (inactive)
AATGGCTC | -0.0437 (inactive)
AATGTATA | 0.271 (inactive)
CAGTTCTA | 0.0212 (inactive)
AACATCAC | 0.267 (inactive)
GCGACAAC | 0.224 (inactive)
AAAGGTAC | 0.12 (inactive)
GGACAACA | 0.336 (active)
TCACACAA | 0.193 (inactive)

Sequence | PBM E-score
AACAAGAT | 0.334 (active)
ACCGGCGA | -0.156 (inactive)
AAGATTGC | -0.00712 (inactive)
CGTAGTAA | 0.145 (inactive)
CCGGTCAA | -0.0503 (inactive)
ATACACAG | 0.193 (inactive)
CCTGTACA | 0.32 (active)
CATCCTGA | 0.007 (inactive)
AACACAAT | ≥ 0.319 (active)
TATTACGA | 0.162 (inactive)
CCTTGTAC | 0.399 (active)
ACAGTTTC | 0.0345 (inactive)
GGAATGAA | 0.00414 (inactive)
ACATGAAT | 0.336 (active)
CTTTACAC | 0.289 (inactive)
TGTAGACA | ≥ 0.313 (active)
ATTTGACA | 0.347 (active)
AACTACAT | 0.408 (active)
GTGTTGCA | 0.184 (inactive)
AGACGGAC | -0.0361 (inactive)
AAGTCAAA | 0.0275 (inactive)
ACATATTA | 0.33 (active)
ATTGTCCG | 0.122 (inactive)
AATATAGA | 0.138 (inactive)

Sequence | PBM E-score
AACAACTC | 0.167 (inactive)
TACAACGA | 0.267 (inactive)
ATATGATC | 0.134 (inactive)
AGATGTAT | 0.29 (inactive)
CTGTTATA | 0.187 (inactive)
ATTACAGC | 0.128 (inactive)
ATGTCACG | 0.367 (active)
AGATACAG | 0.109 (inactive)
AAGAACAC | 0.312 (active)
AATGTTAA | 0.291 (inactive)
GAAAGGTA | 0.0535 (inactive)
CAAACATC | 0.23 (inactive)
CGCTTGTC | 0.272 (inactive)
AAGGCGAC | 0.00668 (inactive)
GGGATTGA | -0.0471 (inactive)
ACTGATCC | 0.062 (inactive)
AGACATAC | 0.222 (inactive)
ACGTGTCG | 0.301 (inactive)
GATGGCGA | -0.0291 (inactive)
CATGAACA | 0.32 (active)
GATGTTAA | 0.28 (inactive)
GTGTTACA | 0.381 (active)
ACCTTGTA | 0.412 (active)
AGTATCAA | 0.148 (inactive)

Sequence | PBM E-score
ACACGGAG | 0.131 (inactive)
AACAGGGG | 0.0757 (inactive)
GTTTGTAA | 0.198 (inactive)
CGCATATA | 0.107 (inactive)
GTGTGTTA | 0.275 (inactive)
AACATAGT | 0.287 (inactive)
GACATGAA | 0.318 (active)
ACGTGTTG | 0.347 (active)
CATGGGAC | 0.151 (inactive)
ATTATCAG | 0.0887 (inactive)
CCACAACA | 0.142 (inactive)
AGCACATG | 0.164 (inactive)
CTACTCTC | -0.105 (inactive)
GACATAAC | 0.325 (active)
GCTTATAC | -0.034 (inactive)
CTTGTCCC | 0.186 (inactive)
CCAAGTAC | 0.0484 (inactive)
ACAAATGA | 0.154 (inactive)
ACTACATG | 0.428 (active)
CTATGTCA | 0.307 (inactive)
CATGTTGC | 0.279 (inactive)
CCCTCTAG | -0.126 (inactive)
AACTTGTA | 0.364 (active)
CTGACAGC | -0.0248 (inactive)

Sequence | PBM E-score
CGGTAGGC | -0.149 (inactive)
CGTGTAAC | 0.321 (active)
CACATATG | 0.15 (inactive)
CACAAACC | -0.0236 (inactive)
ACATGAAA | 0.314 (active)
CTATGTAA | 0.338 (active)
CAAATAGG | -0.00893 (inactive)
CACGTGTA | 0.329 (active)
ACATTACA | ≥ 0.37 (active)
CAAGTACC | 0.159 (inactive)
CCTGGTGA | -0.102 (inactive)
AACGCCCG | -0.108 (inactive)
AGCGGTTA | -0.0759 (inactive)
CTTGTAAA | 0.365 (active)
GGGTGTGA | -0.0838 (inactive)
TCTTGTCA | 0.329 (active)
GCACAATA | 0.0168 (inactive)
AGAGATGA | -0.00602 (inactive)
AGACCGGG | -0.179 (inactive)
GATGCCTA | 0.0242 (inactive)
GGCTTGAA | -0.103 (inactive)
AGAACATG | 0.406 (active)
AGACAACC | 0.201 (inactive)
AGTACAAT | 0.292 (inactive)

Sequence | PBM E-score
AATCGTGC | 0.105 (inactive)
CGTTTCCC | -0.165 (inactive)
ATGTCGTG | 0.316 (active)
GAGTGCAA | 0.065 (inactive)
GAGAACAC | 0.236 (inactive)
AAGTGTAC | 0.304 (inactive)
TGTGTTAA | 0.32 (active)
CAAAGTAC | 0.172 (inactive)
AGTGTACA | 0.337 (active)
ACGACATA | 0.299 (inactive)
CAAGACTA | 0.107 (inactive)
ATGTAGTG | 0.27 (inactive)
CGACCCGA | -0.151 (inactive)
AACATACA | 0.361 (active)
ATGACAGA | 0.22 (inactive)
GGAGGCAC | -0.154 (inactive)
AAACAATG | 0.256 (inactive)
TCTAACAA | 0.177 (inactive)
CACACGAC | 0.0592 (inactive)
